Results as given in PubChem BioAssay (Tox21).
Results filed as inconclusive are left out. Entries that show only a call come without a potency. Unmarked numbers belong to inactive results. The source made the active and inactive calls. Unless noted, calls follow the shape of the dose curve; as a rule, active = well fitted curve in the direction sought with a large enough effect in the repeat runs; inconclusive = weak or mixed curves; inactive = no such curve, though single readings can be large; an effect the other way counts as inactive or inconclusive.

Legend:
[1] = biological target: Retinoic acid receptor RXR-alpha (Homo sapiens) (UniProt P19793); test: qHTS assay to identify small molecule agonists of the RXR signaling pathway (AID 1159527; calls by dose curve; also: nearly all actives have a fitted effect of over 35% in size)
Outline: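 Agonist mode; 9-cis retinoic acid positive control. HEK 293T UAS-bla reporter cells, 2% charcoal-stripped FBS, 16 hr compound exposure at 37 C/5% CO2. LiveBLAzer B/G FRET substrate 2 hr RT; ex 405, em 460/530 nm.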

[2] = qHTS assay to identify small molecule agonists of the RXR signaling pathway - cell viability counter screen (AID 1159529); also: nearly all actives have a fitted effect of over 50% in size
Outline: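 Luminescence from CellTiter-Glo (30 min, RT) measured viability in the same wells as the beta-lactamase reporter readout. Cells: GeneBLAzer RXR-alpha HEK 293T, 2% charcoal-stripped FBS. Compound exposure 16 hr, 37 C.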

[3] = qHTS assay to identify small molecule antagonists of the retinoid acid receptor (RAR) signaling pathway - cell viability counter screen (AID 1159551); also: nearly all actives have a fitted effect of over 35% in size
Outline: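 Cells (C3RL4) are plated, incubated overnight, dosed with compound in DMSO, then given retinol at 1 uM final. After 6 h at 37 C, CellTiter-Glo is added and luminescence read following 30 min at room temperature.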

[4] = qHTS assay to identify small molecule antagonists of the retinoic acid receptor (RAR) signaling pathway (AID 1159552; also: nearly all actives have a fitted effect of over 50% in size)
Outline: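 Luminescence from a RARE luciferase reporter in C3RL4 cells served as read-out. Cells received compounds together with 1 uM final retinol and incubated 6 hr at 37 C before detection reagent was added for 30 min at room temperature.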

[5] = qHTS assay to identify small molecule agonists of the retinoic acid receptor (RAR) signaling pathway (AID 1159553); settings: C3RL4 RARE luciferase reporter, agonist, 6 h; activation: at 73.3 µM (top of the series); also: potency is read from the fitted curve at half-maximal effect
Outline: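 Seed C3RL4 reporter cells at 1,000 per well and incubate overnight at 37 C. Add compounds in DMSO, incubate 6 hr. Add luciferase reagent, wait 30 min at room temperature, read luminescence.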

[6] = qHTS assay to identify small molecule antagonists of the estrogen related receptor (ERR) signaling pathway from Tox21 library - cell viability counter screen (AID 1224834); also: nearly all actives have a fitted effect of over 30% in size
Outline: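 ERR cells, 2,000/well; 6 h settle at 37 C/5% CO2; pin-tool compound transfer in DMSO; 17.5 h at 37 C; CellTiter-Fluor, 30 min; fluorescence intensity.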

[7] = biological target: Luciferin 4-monooxygenase (Photinus pyralis) (UniProt P08659); test: qHTS assay to identify small molecule inhibitors of firefly luciferase (AID 1224835); also: nearly all actives have a fitted effect of over 25% in size; also: potency is read from the fitted curve at half-maximal effect
Outline: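 Quantitative HTS format; KM concentrations of both substrates. Purified P. pyralis FLuc activity quantified from luminescence images.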

[8] = qHTS assay to identify small molecule agonists of the constitutive androstane receptor (CAR) signaling pathway - cell viability counter screen (AID 1224836); also: nearly all actives have a fitted effect of over 45% in size
Outline: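 Viability read-out: CellTiter-Fluor fluorescence after 23 h compound exposure at 37 C/5% CO2 in double-stable HepG2-CYP2B6-hCAR cells, with PK11195 present at 0.75 uM final; compounds tested in 15-point titration.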

[9] = qHTS assay to identify small molecule antagonists of the constitutive androstane receptor (CAR) signaling pathway - cell viability counter screen (AID 1224837); also: nearly all actives have a fitted effect of over 45% in size
Outline: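 Viability was measured with CellTiter-Fluor in a HepG2 line carrying stably transfected hCAR and a CYP2B6-2.2kb construct. Cells were exposed for 23 hr at 37 C to 15 compound concentrations with 50 nM CITCO as agonist.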

[10] = biological target: Nuclear receptor subfamily 1 group I member 3 (Homo sapiens) (UniProt Q14994); test: qHTS assay to identify small molecule antagonists of the constitutive androstane receptor (CAR) signaling pathway (AID 1224838);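 also: HepG2 cells stably expressing hCAR with CYP2B6 luciferase reporter stimulated by CITCO; nearly all actives have a fitted effect of over 40% in size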
Outline: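 Antagonist mode used CITCO at a final 50 nM to activate CAR in human hepatoma HepG2 cells carrying stable hCAR and a 2.2 kb CYP2B6 promoter-luciferase construct. Compounds were tested at 15 concentrations over 24 h, with luminescence as the end point.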

[11] = biological target: Nuclear receptor subfamily 1 group I member 3 (Homo sapiens) (UniProt Q14994); test: qHTS assay to identify small molecule agonists of the constitutive androstane receptor (CAR) signaling pathway (AID 1224839); also: nearly all actives have a fitted effect of over 15% in size
Outline: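 Luminescence read-out (ONE-Glo, 30 min, room temperature) from double-stable HepG2-CYP2B6-hCAR cells exposed 24 h to 15-point compound series in presence of 0.75 uM PK11195 final.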

[12] = qHTS assay to identify small molecule antagonists of the estrogen related receptor signaling pathway with the pleiotropic PPARgamma coactivator (PGC) from Tox21 10K library - cell viability counter screen (AID 1224840; active = well fitted cell-killing curve with a large enough effect in the repeat runs, not every such curve was filed as active; also: nearly all actives have a fitted effect of over 40% in size)
Outline: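 Multiplexed viability counter screen in the PGC/ERR cell line: cells treated with DMSO-dissolved compounds for 17.5 hours at 37 C, then viability measured as CellTiter-Fluor fluorescence.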

[13] = qHTS assay to identify small molecule agonists of the hypoxia (HIF-1) signaling pathway - cell viability counter screen (AID 1224844; calls by dose curve; also: nearly all actives have a fitted effect of over 50% in size)
Outline: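 Cytotoxicity was measured in parallel with the HRE-driven beta-lactamase readout: after 17 hrs of compound exposure at 37C, HRE-bla ME-180 cells received CellTiter-Glo and luminescence was recorded 30 min later.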

[14] = qHTS assay to identify small molecule agonists of H2AX (AID 1224845; active = well fitted activation curve with a large enough effect in the signal ratio in the repeat runs, not every such curve was filed as active; the % refers to the signal ratio)
Outline: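 Wild-type CHO-K1 cells plated overnight, then exposed 3 hr at 37C to compounds at 15 concentrations (0.76% DMSO). Lysed, then HTRF anti-pH2AX(S139)-cryptate/anti-H2AX-d2 detection after 24 hr at room temperature; emissions 665 and 620 nm.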

[15] = qHTS assay to identify small molecule agonists of the hypoxia (HIF-1) signaling pathway (AID 1224846; active = well fitted activation curve with a large enough effect in the signal ratio in the repeat runs, not every such curve was filed as active; the % refers to the signal ratio)
Outline: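 Compounds from the Tox21 10K library, dissolved in DMSO, are tested for induction of a hypoxia response element–controlled beta-lactamase reporter in ME-180 cells. Exposure lasts 17 hrs at 37C after a 5 hr settling period, followed by CCF4-AM FRET substrate.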

[16] = qHTS assay to identify small molecule agonists of H2AX - cell viability counter screen (AID 1224847; calls by dose curve; also: top concentration of the series differs between compounds; nearly all actives have a fitted effect of over 30% in size)
Outline: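 CHO-K1 wt, 1000 cells/well, o/n 37C; cpds 15 conc, 3 h 37C, 0.76% DMSO; CellTiter-Glo, 30 min RT, luminescence.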

[17] = qHTS assay to identify small molecule antagonists of the estrogen related receptor signaling pathway with the pleiotropic PPARgamma coactivator (PGC) from Tox21 10K library (AID 1224841; call rule not given here; also: actives are mostly falling curves and most rising ones were filed inactive; nearly all actives have a fitted effect of over 50% in size)
Outline: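 Steps: plate 2,000 PGC/ERR cells per well; incubate 6 h at 37 C with 5% CO2; transfer compounds from DMSO stocks by pin tool; incubate 18 h at 37 C; add One-Glo; measure luminescence 30 min later.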

[18] = qHTS assay to identify small molecule agonists of the estrogen related receptor signaling pathway with the pleiotropic PPARgamma coactivator (PGC) from Tox21 10K library (AID 1224842); also: nearly all actives have a fitted effect of over 15% in size
Outline: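 PGC/ERR reporter cells (NTP line) were seeded 2,000 per well, rested 6 h at 37 C/5% CO2, then pin-dosed with compounds in DMSO for 18 h at 37 C; luciferase read by One-Glo luminescence after 30 min at room temperature.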

[19] = biological target: Thyrotropin receptor (Homo sapiens) (UniProt P16473); test: qHTS assay to identify small molecule agonists of the thyroid stimulating hormone receptor (TSHR) signaling pathway (AID 1224843; calls by dose curve; also: nearly all actives have a fitted effect of over 45% in size)
Outline: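 Using 15 concentrations per compound in triplicate, cAMP production was monitored in TSHR-HEK293 cells after 30 min compound incubation at RT; HTRF reagents followed, with fluorescence intensity recorded after 1 h.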

[20] = qHTS assay to identify small molecule antagonists of the estrogen related receptor (ERR) signaling pathway from Tox21 library (AID 1224848); also: nearly all actives have a fitted effect of over 50% in size
Outline: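 Tox21 10K compounds in DMSO tested for ERR pathway antagonism in NTP's ERR cell line; 18 h, 37 C exposure; ONE-Glo luminescence.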

Nuclear receptor subfamily 1 group I member 3 (Homo sapiens), sequence (Q14994 whole entry, looked up): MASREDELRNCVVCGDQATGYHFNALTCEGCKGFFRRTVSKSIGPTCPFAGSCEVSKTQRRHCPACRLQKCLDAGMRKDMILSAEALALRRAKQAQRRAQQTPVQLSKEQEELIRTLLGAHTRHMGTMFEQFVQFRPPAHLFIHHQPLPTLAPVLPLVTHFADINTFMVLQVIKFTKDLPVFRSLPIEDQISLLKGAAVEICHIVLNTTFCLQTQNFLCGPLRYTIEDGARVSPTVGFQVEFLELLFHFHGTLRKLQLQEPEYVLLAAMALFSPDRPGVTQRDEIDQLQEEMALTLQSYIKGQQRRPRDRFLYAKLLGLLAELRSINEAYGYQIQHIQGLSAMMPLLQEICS
Luciferin 4-monooxygenase (Photinus pyralis), sequence (P08659 whole entry, looked up): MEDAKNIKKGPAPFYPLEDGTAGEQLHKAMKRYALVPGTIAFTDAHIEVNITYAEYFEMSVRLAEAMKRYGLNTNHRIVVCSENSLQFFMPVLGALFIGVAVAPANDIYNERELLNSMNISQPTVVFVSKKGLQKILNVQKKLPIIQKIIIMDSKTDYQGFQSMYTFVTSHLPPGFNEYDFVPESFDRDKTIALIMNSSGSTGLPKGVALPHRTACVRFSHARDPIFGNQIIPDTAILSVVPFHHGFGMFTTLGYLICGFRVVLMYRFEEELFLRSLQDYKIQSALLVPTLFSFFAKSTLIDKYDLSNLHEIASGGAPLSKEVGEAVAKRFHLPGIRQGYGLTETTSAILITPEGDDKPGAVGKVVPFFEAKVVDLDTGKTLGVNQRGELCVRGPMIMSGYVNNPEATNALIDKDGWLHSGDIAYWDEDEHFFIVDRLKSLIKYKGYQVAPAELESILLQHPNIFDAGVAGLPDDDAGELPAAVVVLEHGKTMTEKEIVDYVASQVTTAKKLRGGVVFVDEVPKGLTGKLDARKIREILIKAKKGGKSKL
Thyrotropin receptor (Homo sapiens), sequence (P16473 whole entry, looked up): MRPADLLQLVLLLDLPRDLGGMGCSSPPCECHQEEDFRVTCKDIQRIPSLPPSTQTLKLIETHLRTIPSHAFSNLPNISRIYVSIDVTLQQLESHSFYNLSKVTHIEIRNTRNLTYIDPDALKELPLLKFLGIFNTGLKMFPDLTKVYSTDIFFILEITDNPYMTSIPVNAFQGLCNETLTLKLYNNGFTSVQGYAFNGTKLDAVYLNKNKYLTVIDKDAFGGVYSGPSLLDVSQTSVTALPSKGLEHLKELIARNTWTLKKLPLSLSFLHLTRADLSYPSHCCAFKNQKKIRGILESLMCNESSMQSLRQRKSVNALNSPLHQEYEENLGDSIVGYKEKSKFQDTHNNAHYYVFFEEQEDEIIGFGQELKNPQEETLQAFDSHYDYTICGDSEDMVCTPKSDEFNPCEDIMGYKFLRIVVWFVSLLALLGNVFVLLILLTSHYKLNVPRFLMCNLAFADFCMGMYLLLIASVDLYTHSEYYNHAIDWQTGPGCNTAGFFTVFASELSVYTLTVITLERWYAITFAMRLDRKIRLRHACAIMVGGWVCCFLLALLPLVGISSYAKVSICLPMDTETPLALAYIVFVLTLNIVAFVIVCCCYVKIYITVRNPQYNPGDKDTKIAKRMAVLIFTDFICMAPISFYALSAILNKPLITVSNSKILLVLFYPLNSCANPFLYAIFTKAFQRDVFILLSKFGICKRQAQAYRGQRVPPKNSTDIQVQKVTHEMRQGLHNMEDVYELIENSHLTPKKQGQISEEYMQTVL
Retinoic acid receptor RXR-alpha (Homo sapiens), sequence (P19793 whole entry, looked up): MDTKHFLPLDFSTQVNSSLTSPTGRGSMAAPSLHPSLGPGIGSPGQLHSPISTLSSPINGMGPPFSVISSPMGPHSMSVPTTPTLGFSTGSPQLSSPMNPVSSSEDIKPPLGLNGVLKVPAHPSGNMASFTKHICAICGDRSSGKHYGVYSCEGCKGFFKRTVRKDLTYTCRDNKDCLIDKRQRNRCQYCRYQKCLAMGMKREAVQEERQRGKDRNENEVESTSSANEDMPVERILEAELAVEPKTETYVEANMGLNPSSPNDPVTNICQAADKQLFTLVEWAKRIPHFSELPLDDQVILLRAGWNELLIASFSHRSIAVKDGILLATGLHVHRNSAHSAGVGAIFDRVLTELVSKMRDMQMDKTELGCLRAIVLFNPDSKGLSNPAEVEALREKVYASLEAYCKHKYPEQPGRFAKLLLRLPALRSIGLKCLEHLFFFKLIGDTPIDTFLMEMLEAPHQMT

Row | SMILES | Potency [1] | outcome [2] | outcome [3] | Potency [4] | Potency [5] | Potency [6] | Potency [7] | outcome [8] | Potency [9] | Potency [10] | Potency [11] | outcome [12] | outcome [13] | outcome [14] | outcome [15] | Potency [16] | Potency [17] | outcome [18] | outcome [19] | Potency [20]
1 | CCCCC(CC)COC(=O)c1ccccc1 (stereo not given) | inactive | inactive | inactive | inactive | inactive | inactive | inactive | inactive | inactive | inactive | inactive | inactive | inactive | inactive | inactive | inactive |  |  |  | 
2 | CC(C)COC(=O)CC(C(=O)OCC(C)C)S(=O)(=O)O (stereo not given) | inactive | inactive | inactive | inactive | inactive | inactive | inactive | inactive | inactive | inactive | inactive | inactive | inactive | inactive | inactive |  |  |  |  | 
3 | C=COCCOCCOC=C | inactive | inactive | inactive | inactive | inactive | inactive | inactive | inactive | inactive | inactive | inactive | inactive | inactive | inactive | inactive | inactive |  |  |  | 
4 | CC1CCC(C(C)(C)S)C(=O)C1 (stereo not given) | inactive | inactive | inactive | inactive | inactive | inactive | inactive | inactive | inactive |  |  | inactive | inactive | inactive | inactive | inactive | inactive | inactive | inactive | inactive
5 | CCC(=O)OCCC(C)CCC=C(C)C (stereo not given) | inactive | inactive | inactive | inactive | inactive | inactive | inactive | inactive | inactive | inactive | inactive | inactive | inactive | inactive | inactive | inactive |  |  |  | 
6 | CC(C)SCc1ccco1 | inactive | inactive | inactive | inactive | inactive | inactive | inactive | inactive | inactive |  |  | inactive | inactive | inactive | inactive | inactive | inactive | inactive |  | inactive
7 | COc1ccc(OC)c(NC(=O)CC(C)=O)c1 | inactive | inactive | inactive | inactive | inactive | inactive | inactive | inactive | inactive | inactive |  | inactive | inactive | inactive | inactive | inactive |  |  | inactive | 
8 | CCCCCN(CCCOC)C(=O)C(CCC(=O)O)NC(=O)c1ccc(Cl)c(Cl)c1 (stereo not given) | inactive | inactive | inactive | inactive | inactive | inactive | inactive | inactive | inactive |  |  | inactive | inactive | inactive | inactive | inactive | inactive | inactive |  | inactive
9 | CC(C)COC(=O)/C=C/c1ccccc1 | inactive | inactive | inactive | inactive | 30.6 µM (active) | inactive | 7.1 µM (active) | inactive | inactive | inactive |  | inactive | inactive | inactive | inactive |  | inactive | inactive |  | inactive
10 | C/C=C(\C)C(=O)OCC/C=C\CC | inactive | inactive | inactive | inactive | inactive | inactive | 35.6 µM (active) | inactive | inactive |  | inactive | inactive | inactive | inactive | inactive | inactive |  |  | inactive | 
11 | CCS(=O)(=O)CCn1c([N+](=O)[O-])cnc1C | inactive | inactive | inactive | inactive | inactive | inactive | inactive | inactive | inactive | inactive |  | inactive | inactive | inactive |  | inactive |  | inactive | inactive | inactive
12 | CCCCOC(=O)C(C)OC(=O)CCC (stereo not given) | inactive | inactive | inactive | inactive | inactive | inactive | inactive | inactive | inactive |  |  | inactive |  | inactive | inactive | inactive | inactive | inactive | inactive | inactive
13 | CC(=O)OCCCc1ccccc1 | inactive | inactive | inactive | inactive | inactive | inactive | inactive | inactive | inactive |  |  | inactive | inactive | inactive | inactive | inactive | inactive | inactive | inactive | inactive
14 | C=CCOc1cc(Cl)ccc1C(=O)NCCN(CC)CC | inactive | inactive | inactive | inactive | inactive | inactive | inactive | inactive | inactive | inactive |  | inactive | inactive |  | inactive | inactive |  |  | inactive | 
15 | NS(=O)(=O)c1cc2c(cc1Cl)NC(C(Cl)Cl)NS2(=O)=O (stereo not given) | inactive | inactive | inactive | inactive | inactive | inactive | inactive | inactive | inactive |  | inactive | inactive | inactive |  |  | inactive |  |  | inactive | 
